# From PubChem BioAssay
# Hits are enriched below; roughly 5.4% of the tested compounds scored in any of these assays.
# Vaccinia mCherry = qHTS for Stage-Specific Inhibitors of Vaccinia Orthopoxvirus: mCherry Reporter Primary qHTS. Vaccinia virus mCherry reporter infection, fluorescence. AID 720579, 2013. Potency, µM (series often up to 36.5 µM), for the others: at the top dose activity change, negative = inhibition, usual class: inhibitors. 310,000 compounds, 0.63% hits; calls by dose curve; tested in A549 cells; also: nearly all actives have a fitted effect of over 35% in size
# Marburg entry inh = qHTS for inhibitors of binding or entry into cells for Marburg Virus; Marburg virus pseudotyped entry inhibition, cell reporter; Potency, µM (highest dose often 37.8 µM), inactives show at the highest dose activity change, negative = inhibition, most hits filed as inhibitors; 300,000 compounds, 1.8% hits; calls by dose curve; tested in HEK293 cells
# FMDV antiviral = High Throughput Screening for Foot and Mouth Disease Virus Antivirals; FMDV antiviral cell-based qHTS; Potency, µM (doses to about 57.9 µM), without a hit: top-dose activity change, negative = inhibition, hits mostly inhibitors; 410,000 compounds, 1.2% hits; calls by dose curve; tested in HEK293T cells; also: read-out not given here; nearly all actives have a fitted effect of over 45% in size
# VACV Venus inh = qHTS for Stage-Specific Inhibitors of Vaccinia Orthopoxvirus: Venus Reporter Primary qHTS; AID 720580, 2013; 330,000 compounds, 0.46% hits; Potency, µM (top dose mostly 36.5 µM), for the others: at the top dose activity change, negative = inhibition, usual class: inhibitors; Vaccinia virus Venus reporter expression, fluorescence; calls by dose curve; tested in A549 cells; also: nearly all actives have a fitted effect of over 30% in size
# LASV entry inh = qHTS for Inhibitors of binding or entry into cells for Lassa Virus. 300,000 compounds, 1.2% hits. Potency, µM (doses to about 37.9 µM), for inactives: at the highest dose activity change, negative = inhibition, hits mostly inhibitors. Lassa virus pseudotype entry inhibition, cell reporter; calls by dose curve; tested in HEK293 cells; also: nearly all actives have a fitted effect of over 50% in size
# Sm TGR inh = qHTS Assay for the Inhibitors of Schistosoma Mansoni Peroxiredoxins; Schistosoma mansoni thioredoxin glutathione reductase (TGR), Q962Y6; purified TGR, DTNB reduction, TNB absorbance 405 nm; Potency, µM (highest dose often 114 µM), inactives show at the highest dose activity change, negative = inhibition, usual class: inhibitors; 360,000 compounds, 3% hits; active = well fitted inhibition curve with a large enough effect; inconclusive = small, poorly fitted or top-dose-only effect; inactive = no such curve, though single readings can be large or run the other way; also: nearly all actives have a fitted effect of over 60% in size
#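 TGR 20 nM + NADPH 100 uM (dispensed conc.), cpd preinc 15 min RT; start with NADPH (500 uM addition) then DTNB (15 mM addition). Kinetic TNB absorbance, 405 nm filter. Four-parameter Hill fit across titration.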
# Numbers without * were called inactive; i = inactive; ? = inconclusive; . = no result shown; ! = not active in a repeat; [ ] = another dose, or the depositor's remark. % is scaled to controls: 0 for no effect and ±100 for the full control effect; potency is read from the fitted curve at half-maximal effect.
SMILES,Vaccinia mCherry,Marburg entry inh,FMDV antiviral,VACV Venus inh,LASV entry inh,Sm TGR inh
CN1C(=O)COC2CCC(C(=O)C3=C(C(=O)O)CCCC3)CC21 (centres undefined),.,11%,.,.,.,.
Cc1ccc(O)c(NC(=O)c2cc(-c3cccs3)on2)c1,?,8.9µM*,34%,-14%,-27%,5%
O=C(/C=C/c1ccco1)NCC(=O)N/N=C/c1ccc(Cl)cc1,.,.,-16%,.,.,14µM*
CC1(C)CC(=O)C(N=Nc2cc(Cl)c(Cl)c(Cl)c2)=C(O)C1,-18%,-1%[46.1 µM],28%,?,4%,-1%
Cc1nnc2n(-c3ccccc3)c(=O)c3c4c(sc3n12)C[C@H](C)CC4,.,-19%,.,.,.,.
CC[n+]1c(/C=C/C=C/N(C(C)=O)c2ccccc2)sc2ccccc21,.,?,?,191%,-28%,40µM*
COc1ccc2c(C)nc(Nc3nc(C)cc(C)n3)nc2c1,.,-8%,3%,.,5%,11µM*
Cc1ccc(N(C(=O)Cn2nnc3ccccc32)C(C(=O)NCc2ccco2)c2ccc(C)o2)cc1 (centres undefined),.,?,-3%,-17%,1%,?
Cc1cc(C)cc(OC(=O)c2snnc2C)c1,-5%,17%[46.1 µM],8%,-5%,6%[46.1 µM],-13%
CCN(Cc1ccccc1)C(=O)c1cc(-c2ccccc2)n[nH]1,-8%,.,78%,-7%,12%[46.1 µM],-5%
COc1cc2c(cc1OC)C1O[C@](c3ccsc3)(C2)Oc2cc(-c3ccccc3)oc(=O)c21,.,?,.,.,.,7.1µM*
Cc1ccc(NC(=O)CCCc2nnc3n(C)c(=O)c4sccc4n23)cc1F,-14%,18%[46.1 µM],1.3µM*,-10%,?,0%
O=C(c1ccccc1)c1ccc2nc(N3CCN(C(=O)c4ccco4)CC3)c3nncn3c2c1,-22%,8%,?,-27%,.,45µM*
COC(=O)C1=C(C)NC(=O)/C1=C\c1cccs1,.,-12%,9%,-24%,0%,-24%
C=CC[C@@H]1C=C[C@@H](O/N=C(/C)CCC(=O)OC[C@@H]2O[C@H](C#Cc3ccccc3)C=C[C@@H]2Oc2ccc(C)cc2)[C@@H](CO)O1,.,29%[14.2 µM],.,.,.,.
CC(C)c1ccc(NC(=O)CSc2nc(=O)n(Cc3ccccn3)c3c2CCC3)cc1,-16%[7.34 µM],.,0%,-12%[7.34 µM],-35%[46.1 µM],7%
CCOC(=O)N1CCN(c2ncnc3c2[nH]c2ccc(F)cc23)CC1,?,?,14µM*,?,6%,1%
COc1cccc(CN2CCNC(=O)C2CC(=O)N(C)C2CCOCC2)c1 (centres undefined),.,.,1%,.,.,?
COc1ccc(C(=S)Nc2ccc(C)cc2)cc1,i,?,39%,-1%,1%,7%
CCOC(=O)C1CCN(Cc2cc(Cl)c3ccccc3c2O)CC1,?,?,-7%,6%,-3%[46.1 µM],4.5µM*
COc1ccc(OC)c([C@@H]2Nc3ccc(C(=O)O)cc3[C@@H]3C=CC[C@@H]32)c1,11%,.,0%,-14%,5%[46.1 µM],?
Cc1cc(C)c2ccc(N)nc2c1O,13µM*,?,-14%,?,?,-13%
CCn1c(=O)c2sccc2n2c(CCC(=O)Nc3cc(C)cc(C)c3)nnc12,4%,?,-11%,1%,12%[46.1 µM],3%
COc1ccc(-c2cc(C(F)F)n3ncc(C(=O)N4CCCCC4)c3n2)cc1,.,?,-6%,.,-20%,2%
O=c1c(=O)n(-c2ccc(F)c(F)c2)ccn1Cc1ccc(F)cc1Cl,-3%,.,0%,-5%,-15%[46.1 µM],7%
SMILES,Vaccinia mCherry,Marburg entry inh,FMDV antiviral,VACV Venus inh,LASV entry inh,Sm TGR inh
CCc1nn(CC(=O)N2CCN(c3cccc(C)c3)C(C)C2)c(=O)c2cc3sccc3n12 (centres undefined),-3%,?,-23%,-16%,.,25%
CCN(CC)c1ccc(S(=O)(=O)N2CCOCC2)cc1NC(=O)COC(=O)/C=C/c1ccccc1,.,.,-9%,.,.,.
CN1C(=O)C(=Cc2cccnc2)C(=O)N(C)C1=O,-17%,15%,0%,-14%,23%,-17%
C=CCN1C(=O)C(Cc2ccc(F)cc2)S/C1=N/N=C/c1ccco1 (centres undefined),-7%,-4%,-11%,-2%,-4%,-2%
Cc1cc(C(=O)N/N=C2\CC(=O)c3ccccc32)c(C)n1-c1ccc(F)cc1,?,.,34%,-14%,.,35µM*
CC(C(=O)N(C)C1CCS(=O)(=O)C1)N1C(=O)/C(=C/c2ccco2)SC1=S (centres undefined),.,.,-12%,.,.,25µM*
Cc1ccc(S(=O)(=O)N(C)C)cc1NC(=S)Nc1cccc2ccccc12,?,-1%[46.1 µM],4%,-5%,16%[46.1 µM],16µM*
c1ccc2c(Nc3ccc4c(c3)OCCO4)c3c(nc2c1)CCCC3,?,?,-19%,?,7.9µM*,-6%
CCc1ccc(NC(=O)c2cnn(-c3c(C)cccc3C)c2C2CCNCC2)cc1,-14%,.,-15%,-16%,-2%[46.1 µM],29%
O=C(CCc1ccc(S(=O)(=O)NCCc2ccccc2)cc1)NCc1ccco1,.,-4%,-1%,-18%,-6%,45µM*
COc1ccc(N2CCN(C(=O)Cc3c(C(=O)O)c(C)cn3C)CC2)cc1,-12%,.,-6%,-12%,28%[46.1 µM],-8%
COc1cc(/C=C2\C(=O)N(c3ccccc3)N=C2C)ccc1Oc1ccc([N+](=O)[O-])cc1[N+](=O)[O-],?,3%,?,-24%,3%,14µM*
COC(=O)c1ccccc1NC(=O)CSc1nnc2cc(C)c3cc(C)cc(C)c3n12,-10%,5%[46.1 µM],-16%,-11%,-8%[46.1 µM],0%
Cc1ccc(CNC(=O)CCCn2c(=O)c3ccccc3n(Cc3ccccc3Cl)c2=O)cc1,-12%,?,-6%,-12%,4%[46.1 µM],-1%
COc1ccc(O)c(C2=Nc3ccccc3N=C(c3ccccc3)C2)c1,-4%,?,25µM*!,-11%,16%,23%
CN(Cc1ccccc1)CC(O)COc1ccc(CNCc2ccc(Cl)s2)cc1 (centres undefined),?,2.5µM*,-14%,-17%,?,-2%
Cc1ccc(S(=O)(=O)Nc2nc3n(n2)C(c2ccc(F)cc2)C=C(c2ccccc2)N3)cc1 (centres undefined),-4%,16%[46.1 µM],-11%,-8%,-11%[46.1 µM],-3%
